# Measured values: PubChem BioAssay (NCATS)
# Records with an inconclusive call do not appear. Active and inactive are the calls of the source. Unless noted, calls come from the whole dose curve; as a rule, active = well fitted inhibition curve with a large enough effect; inconclusive = small, poorly fitted or top-dose-only effect; inactive = no such curve, though single readings can be large or run the other way.
# Columns and labels:
# [1] = qHTS profiling of the MIPE4 collection as inhibitors of Plasmodium falciparum (HB3) proliferation (AID 743347; call rule not given here;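 note: plate controls were DMSO vehicle wells for no effect and artemisinin wells for full effect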); details: P. falciparum HB3 in erythrocytes, SYBR Green DNA, 72 h; at 28.5 µM (top of the series) unless noted
# Outline: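 Erythrocytes infected with P. falciparum (0.3% parasitemia, 2.5% hematocrit) incubated with compounds 72 h at 37 C, 5% CO2. Lysis with saponin/Triton buffer containing SYBR Green I, overnight at room temperature in the dark; DNA fluorescence (485/535 nm) normalised to 0.29 uM artemisinin and DMSO.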
# [2] = High-throughput drug toxicity screening in the BPDCN cell line Gen2.2 (AID 1224824; call rule not given here;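 note: cells exposed to compounds for 48 h before reading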); details: Gen2.2 BPDCN cells; at 45.8 µM (top of the series) unless noted
# Outline: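 Gen2.2 cells, 500 per well in phenol red-free RPMI with 10% FBS, exposed to compounds 48 h at 37 C, 5% CO2; viability by CellTiter-Glo luminescence. Percent activity scaled to DMSO (100%) and 9.2 uM bortezomib final (0%).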
# [3] = High-throughput drug toxicity screening in the BPDCN cell line Cal-1 (AID 1224825; call rule not given here); details: Cal-1 BPDCN cell viability, qHTS; at 45.8 µM (top of the series) unless noted
# Outline: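 Cal-1 cells, 500 per well in phenol-red-free RPMI with 10% FBS, exposed to compounds for 48 hours at 37C, 5% CO2. Viability read by CellTiter-Glo luminescence; percent activity normalized to DMSO (100%) and 9.2 uM bortezomib final (0%).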
# [4] = qHTS assay for measurement of the activity of small molecule inhibitors on Zika virus induced Caspase-3 activity in human astrocytoma cells (AID 1224859); note: potency is the fitted concentration of half-maximal effect;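 for activity change, negative = inhibition: plate controls were ZIKV-infected untreated cells for no effect and uninfected cells for full effect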
# Outline: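 Caspase activation in ZIKV-infected SNB-19 cells (2 FFU/cell, 6 h) measured by Caspase-Glo 3/7 luminescence after 30 min RT; compound pre-incubated 1 h; normalised to uninfected and infected controls.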
# [5] = qHTS Screen of the MIPE 4.0 Collection Against Ewings Sarcoma (RDES) (AID 1259252); note: nearly all actives have a fitted effect of over 35% in size; note: potency is the fitted concentration of half-maximal effect;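 for viability (percent of control): 100% = DMSO-treated cells and 0% = medium-only wells without cells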
# Outline: (§1)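 Log-phase cells in RPMI with 5% FBS attached for 4 h, then received compounds as a titration for 48 h at 37C, 5% CO2. Viability was read by CellTiter-Glo luminescence and normalized to DMSO and no-cell wells.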
# [6] = qHTS Screen of the MIPE 4.0 Collection Against Ewings Sarcoma (TC71) (AID 1259253); note: nearly all actives have a fitted effect of over 40% in size; note: potency is the fitted concentration of half-maximal effect;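 for viability (% of DMSO): 100% = DMSO-treated cells and 0% = medium-only wells without cells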
# Outline: as §1
# [7] = qHTS Screen of the MIPE 4.0 Collection Against Ewings Sarcoma (EW8) (AID 1259255); note: nearly all actives have a fitted effect of over 35% in size; note: potency is the fitted concentration of half-maximal effect;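 for viability: 100% = DMSO-treated cells and 0% = medium-only wells without cells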
# Outline: as §1
# [8] = qHTS Screen of the MIPE 4.0 Collection Against Ewings Sarcoma (TC32) (AID 1259256); note: nearly all actives have a fitted effect of over 45% in size; note: potency is the fitted concentration of half-maximal effect;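 for viability (percent of control): 100% = DMSO-treated cells and 0% = medium-only wells without cells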
# Outline: as §1
# [9] = P-glycoprotein substrates identified in KB-3-1 adenocarcinoma cell line, qHTS therapeutic library screen (AID 1346986); note: nearly all actives have a fitted effect of over 60% in size;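 note: potency is the fitted concentration of half-maximal effect; potency is for cytotoxicity meaning loss of cell viability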
# Outline: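 Compounds were tested in dose-response against KB-3-1 and KB-8-5-11 cells at 37 degree C for 72 h, and viability was measured by luminescence. AC50 values came from curve fitting with class-based activity calls.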
# [10] = qHTS assay for measurement of the activity of small molecule inhibitors on Zika virus induced Caspase-3 activity in human iPSC derived neural progenitor cells (hNPCs) (AID 1224857); note: % of control where 0% means no effect; nearly all actives have a fitted effect of over 65% in size
# Outline: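 Zika virus (2 FFU/cell) infection of human iPSC-derived NPCs, 6 h, following 1 h compound preincubation. Read-out: Caspase-Glo 3/7 luminescence.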
Structure (SMILES),"growth, % of control [1]","cell viability, % of control (lower = more cytotoxic) [2]",viability (% of control) [3],Potency [4],Potency [5],Potency [6],Potency [7],Potency [8],Potency [9],Potency [10],"activity change, negative = inhibition [4]",viability (percent of control) [5],viability (% of DMSO) [6],viability [7]
O=C(Nc1ccc(Oc2ccnc3[nH]ccc23)c(F)c1)c1cccn(-c2ccc(F)cc2)c1=O,7.02%,83%,87.2%,inactive,inactive,inactive,inactive,inactive,inactive,–,–,–,–,–
Cc1cnc(Nc2ccc(CN3CCOCC3)cc2)nc1Nc1cccc(S(=O)(=O)NC(C)(C)C)c1,4.53%,1.99%,3.36%,–,3320 nM (active),3320 nM (active),2640 nM (active),3320 nM (active),–,inactive,–,–,–,–
CCCNC(=O)[C@H]1O[C@H]1C(=O)N[C@H](C(=O)N1CCC[C@@H]1C(=O)OC)C(C)CC (stereo not given in full),102%,18.6%,8.18%,–,3320 nM (active),6620 nM (active),11800 nM (active),5260 nM (active),–,inactive,–,–,–,–
CS[C@H]1SC[C@@H]2C(=O)N(C)[C@H](C(C)C)C(=O)OC[C@H](NC(=O)c3cnc4ccccc4n3)C(=O)N[C@H](C)C(=O)N(C)[C@@H]1C(=O)N(C)[C@H](C(C)C)C(=O)OC[C@H](NC(=O)c1cnc3ccccc3n1)C(=O)N[C@H](C)C(=O)N2C,10.7%,3.67%,5.19%,–,1.9 nM (active),2.6 nM (active),–,1.9 nM (active),–,inactive,–,–,–,–
CCc1cnn2c(NCc3ccc[n+]([O-])c3)cc(N3CCCC[C@@H]3CCO)nc12,8.08%,4.38%,3.16%,–,41.8 nM (active),26.4 nM (active),23.5 nM (active),–,–,inactive,–,–,–,–
O=C(Nc1cc2cc[nH]c2cn1)c1ccccc1,75.4%,13.5%,8.25%,5260 nM (active),13200 nM (active),13200 nM (active),14800 nM (active),13200 nM (active),–,–,–,–,–,–
Cn1cc(-c2cnn3c(N)c(Br)c([C@H]4CCCNC4)nc23)cn1,3.69%,8.78%,14.4%,inactive,332 nM (active),118 nM (active),148 nM (active),187 nM (active),–,–,–,–,–,–
CN(CC(=O)N(Cc1ccc(C2CCCCC2)cc1)c1ccc(C(=O)O)c(O)c1)S(=O)(=O)c1c(F)c(F)c(F)c(F)c1F,27.9%,52.5%,3.33%,inactive,18700 nM (active),8330 nM (active),9350 nM (active),6620 nM (active),–,–,–,–,–,–
Oc1cc2c(cc1O)C1c3ccc(O)c(O)c3OCC1(O)C2 (stereo not given),9.94%,167%,105%,–,inactive,inactive,inactive,–,–,inactive,–,–,–,–
CC[C@]12C=CCN3CC[C@@]4(c5cc([C@@]6(C(=O)OC)C[C@H]7C[C@@H](C(C)(F)F)CN(Cc8c6[nH]c6ccccc86)C7)c(OC)cc5N(C)[C@H]4[C@@](O)(C(=O)OC)[C@H]1OC(C)=O)[C@@H]32,16.3%,8.97%,9.46%,inactive,10.5 nM (active),18.7 nM (active),5.3 nM (active),inactive,–,–,–,–,–,–
CC(C)(C)[C@H](NC(=O)c1ccc(N)c(Cl)c1)C(=O)N1CCC[C@@H]1C(=O)N[C@H](C#N)CC(=O)O,588% [at 3.19 µM],14.9% [at 3.51 µM],25% [at 3.51 µM],–,–,–,–,–,–,–,53% [at 4.53 µM] (inactive),112% [at 3.51 µM] (inactive),134% [at 3.51 µM] (inactive),116% [at 3.51 µM] (inactive)
Cn1cnc(=N)c2[nH]cnc21,3.51%,128%,8.73%,–,296 nM (active),235 nM (active),209 nM (active),132 nM (active),–,inactive,–,–,–,–
O=S(=O)(O)CCSSCCS(=O)(=O)O,76%,33.7%,35.3%,inactive,inactive,inactive,inactive,inactive,–,–,–,–,–,–
Nc1ccn(C[C@@H](CO)OCP(=O)(O)O)c(=O)n1,–,138% [at 23.2 µM],98.1% [at 23.2 µM],inactive,inactive,inactive,inactive,inactive,–,–,–,–,–,–
CC(=O)OCC(=O)[C@@]1(O)CC[C@H]2[C@@H]3CCC4=CC(=O)CC[C@]4(C)[C@@H]3C(=O)C[C@@]21C,96.5%,108%,111%,inactive,inactive,inactive,inactive,–,–,–,–,–,–,–
CN[C@H]1[C@@H](O)[C@@H]2O[C@@H]3O[C@H](C)CC(=O)[C@]3(O)O[C@@H]2[C@@H](NC)[C@H]1O,6.56%,9.59%,5.36%,inactive,52.6 nM (active),1320 nM (active),1320 nM (active),1050 nM (active),inactive,–,–,–,–,–
COC1=C2C[C@@H](C)C[C@H](OC)[C@@H](O)[C@@H](C)C=C(C)[C@H](OC(N)=O)[C@@H](OC)C=CC=C(C)C(=O)NC(=CC1=O)C2=O,3.98%,3.44%,4.06%,–,590 nM (active),590 nM (active),372 nM (active),296 nM (active),–,inactive,–,–,–,–
Cc1cnn(C)c1C(=O)Nc1cc(Nc2ccc3c(C=Cc4ccccn4)n[nH]c3c2)ccc1F,6.36%,97.2%,10.9%,inactive,26400 nM (active),16600 nM (active),18700 nM (active),20900 nM (active),–,–,–,–,–,–
CCNC(=O)Nc1ccc(-c2nc3c(c(N4CCOC[C@H]4C)n2)CCN(C2COC2)C3)cc1,71.6%,5.52%,19.9%,inactive,1050 nM (active),935 nM (active),1050 nM (active),935 nM (active),580 nM (active),–,–,–,–,–
CC(C)N(CC[C@H](c1ccccc1)c1cc(CO)ccc1O)C(C)C,103%,145%,101%,inactive,inactive,inactive,inactive,inactive,inactive,–,–,–,–,–
N#CC(=C(O)c1ccc(Cl)cc1Cl)c1nc2cc(Cl)ccc2c(=O)[nH]1,74%,34.3%,95.9%,–,inactive,inactive,–,inactive,–,inactive,–,–,–,–
